We go through 58 compounds from PubChem BioAssay AID1347416 (National Center for Advancing Translational Sciences (NCATS), 2020).

Out of some 4,100 compounds screened, about 1,600 (39%) were called active. About 25% were inconclusive and are not listed. The call rests on the fitted dose curve; in most records, active means well fitted inhibition curve with a large enough effect; inconclusive means small, poorly fitted or top-dose-only effect; inactive means no such curve, though single readings can be large or run the other way. The list shows a part of the results. Where a call stands in place of a potency, no number is given.
Potency means the concentration at half of the fitted maximal effect.

The assay is described as follows: qHTS Validation assay for Inhibitors of Plasmodium falciparum Dd2 growth in vitro. Further: nearly all actives have a fitted effect of over 70% in size. To be noted: P. falciparum Dd2 in RBCs, SYBR Green growth, 72 h; series mostly up to 28.7 µM. In short, it runs like this:
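P. falciparum Dd2-infected red blood cells (2.5% hematocrit, 0.3% parasitemia) grown 72 h at 37 °C under 5% O2 with compounds in a titration, 29 uM to 0.5 nM final. Growth read as SYBR Green-1 fluorescence after ~16 h lysis; artesunate 300 nM as positive control.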
In general terms: qHTS replaces the single test concentration by a dilution series.
Regarding `CC1(C)[C@H]2CC[C@@H](CNC(=O)c3cccc4[nH]ccc34)[C@@H]1C2`, the Potency result is “inactive”.

With `O=C(N[C@H](c1ccccn1)C1CC(O)C1)c1cc(=O)n(-c2ccccc2)[nH]1` (stereo partly drawn), the Potency is 9.44 µM (active).

Regarding `O=C(CCC1CCN(S(=O)(=O)c2ccccc2)CC1)NCc1ccc(F)cc1`, the Potency result is “inactive”.

On to `CCc1ccc(CNC(=O)c2ccc(-c3nc(CSc4ccc(C)cc4)c(C)o3)cc2)cc1`, for which the Potency result was “inactive”.

Consider `CCC(=O)N(C1CCOCC1)C1CCN(Cc2cccc(Cl)c2)CC1`, for which the Potency entry was “inactive”.

In the case of `Cc1cc(Nc2ccc3ccccc3c2)n2ncnc2n1`, the Potency is 0.596 µM (active).

As for `CCCN(CCC)CCCNC(=S)Nc1ccc2nc(N3CCCC3)cc(C)c2c1`, the Potency entry is “inactive”.

On to `CCN(CC)C(=O)C[C@@H]1c2nc(NC(=O)c3cccc(F)c3)sc2C[C@@H]2[C@](C)(CO)[C@H](O)CC[C@]21C`, for which the Potency was 9.44 µM (active).

As for `COc1ccc(-c2ccc(SCc3ccccn3)nn2)cc1OC`, the Potency result was “inactive”.

As to `COc1ccc(-c2csc(NC(=O)C(CC(=O)O)N3CCOCC3)n2)cc1` (stereo not drawn), the Potency entry was “inactive”.

For the compound `CC1(COc2ccccc2)COc2ccc(C(=O)NCc3cnccn3)cc2N1` (stereo not drawn), the Potency entry was “inactive”.

On to `NNC(=O)CN1C(=O)Nc2ccc(Br)cc2C1c1ccccc1` (stereo not drawn), for which the Potency entry was “inactive”.

For the compound `CCC(=O)N1CCc2cc(S(=O)(=O)NCCC(=O)Nc3ccc(OC)c(Cl)c3)ccc21`, the Potency entry is “inactive”.

With `Cc1ccc(CC(=O)NCc2nnc3c(-c4nc(C(C)C)no4)cccn23)cc1`, the Potency entry is “inactive”.

`Cc1ccc(CNC(=O)NCCc2ncc(C)n2Cc2ccc(F)cc2)cc1`: the Potency result was “inactive”.

Turning to `COc1ccc(CCN2CCC(Nc3nc4ccccc4n3Cc3ccc(F)cc3)CC2)cc1`, the Potency is 2.37 µM (active).

Take `COC(=O)c1c(C(=O)OC)c(-c2ccc(C)cc2)n2c1CS(=O)(=O)C2`: the Potency result was “inactive”.

Consider `CN1CCN(C(=O)c2ccc3c(c2)N(Cc2ccc(C(F)(F)F)cc2)C(=O)c2ccccc2S3)CC1`, for which the Potency is 0.531 µM (active).

For `Cc1cn2nc(C(=O)N3CCC(C(=O)NCc4cccnc4)CC3)cc2c(=O)[nH]1`, the Potency result was “inactive”.

As to `O=C(O)c1ccc(S(=O)(=O)N(Cc2cccs2)CC2CCCO2)cc1` (stereo not drawn), the Potency result was “inactive”.

For `COc1cc(C)cc(CN2CCC(Cc3ccccc3)CC2)c1O`, the Potency was 0.75 µM (active).

Turning to `Cc1[nH]n(-c2ccccc2)c(=O)c1/C=N/Nc1nncc(-c2ccccc2)n1`, the Potency is 4.22 µM (active).

Turning to `COc1ccc(C(=O)NCCn2ccn3nc(-c4cc(C)ccc4C)cc3c2=O)cc1OC`, the Potency result is “inactive”.

For the compound `CCCNc1ccc(-c2nc(-c3ccncc3)no2)cc1[N+](=O)[O-]`, the Potency entry was “inactive”.

Take `CC(=O)Nc1cccc(C(=O)NC2CCCN(c3cc(-c4ccc(Cl)cc4)[nH]n3)C2)c1` (stereo not drawn): the Potency entry is “inactive”.

For `COc1cc(NC(=O)c2nnn(Cc3ccc(F)cc3)c2N)cc(OC)c1`, the Potency result is “inactive”.

Regarding `Cc1ccc(CN2CCNC(=O)C2CC(=O)N(CC(C)C)CC(C)C)cc1` (stereo not drawn), the Potency result is “inactive”.

`CC1(C)C(=O)N(CC2CCOCC2)[C@H]2CN(CCCc3ccccc3)C[C@@H]2[S+]1(=O)[O-]`: the Potency entry was “inactive”.

As for `CCOc1ccccc1CN1CCC2(CCN(CCC(C)C)CC2)Oc2ccccc21`, the Potency is 3.35 µM (active).

For the compound `CCOc1cc(C(=O)N2CCC(CC3CC(c4cccc(Br)c4)=NO3)(C(=O)NCC3CCCCC3)CC2)cc(OCC)c1OCC` (stereo not drawn), the Potency was 1.68 µM (active).

Consider `CCOC(=O)C1CCN(c2cc(=O)n(-c3ccccc3Cl)c(=O)[nH]2)CC1`, for which the Potency is 8.41 µM (active).

`O=C(C[C@@H]1CCNC[C@@H]1Cc1cc(COc2ccccc2)on1)NCc1cccs1`: the Potency result was “inactive”.

`O=C(NCCc1cccnc1)c1ccc(-c2nnc3ccc(NC(=O)C4CCC4)cn23)cc1`: the Potency was 6.68 µM (active).

Turning to `COc1ccc(-n2nc(C(=O)NCC(=O)N3CCN(c4ccccc4OC)CC3)c3ccccc3c2=O)c(OC)c1`, the Potency was 2.11 µM (active).

In the case of `CCn1cc(C(=O)O)c(=O)c2cnc(N3CCN(C(=S)Nc4ccccc4)CC3)nc21`, the Potency was 3.76 µM (active).

For the compound `c1ccc(-c2nc(NCc3ccco3)c3ccccc3n2)nc1`, the Potency is 5.96 µM (active).

As to `COc1cccc(C(=O)N2CCCC(Cc3noc(-c4ccncc4)n3)C2)c1` (stereo not drawn), the Potency result is “inactive”.

For the compound `CN(C)CC(O)COc1ccc(C(C)(C)c2ccc(OCC(O)CN(C)C)cc2)cc1` (stereo not drawn), the Potency was 8.41 µM (active).

In the case of `Cc1ccc(C)c(OCC(=O)Nc2cc(C(=O)O)cc(C(=O)O)c2)c1`, the Potency result is “inactive”.

In the case of `CC1C(=O)C(C)C(c2cc(Cl)ccc2O)NC1c1cc(Cl)ccc1O` (stereo not drawn), the Potency is 6.68 µM (active).

On to `Cc1ccc(Cl)cc1NC(=O)c1cc2ccccc2cc1O`, for which the Potency was 1.5 µM (active).

Turning to `Oc1ccccc1Nc1nc(NCc2ccco2)c2ccccc2n1`, the Potency is 2.99 µM (active).

Turning to `Clc1ccc(NNc2ccnc3cc(Cl)ccc23)cc1`, the Potency was 1.5 µM (active).

On to `CC(=O)N1CCC(C2CCN(Cc3cc(Cl)ccc3F)C2)CC1` (stereo not drawn), for which the Potency entry was “inactive”.

`CS(=O)(=O)c1ccc(-c2cnc([C@@H]3COCCN3Cc3ccccc3)[nH]2)cc1`: the Potency entry was “inactive”.

For the compound `CC1(c2ccccn2)Nc2ccccc2-c2nc3ccccc3n21` (stereo not drawn), the Potency is 5.31 µM (active).

On to `COc1cccc(CCC(=O)NC2CCN(C(=O)c3cc4c(=O)[nH]c(C)cn4n3)CC2)c1`, for which the Potency result was “inactive”.

Regarding `Cc1cc(C)c(S(=O)(=O)Nc2cc(-c3cn4ccccc4n3)ccc2C)cc1C`, the Potency entry was “inactive”.

On to `CCOc1ccc(C(C)NC(=S)NC2CCCCC2)cc1OCC` (stereo not drawn), for which the Potency is 0.211 µM (active).

Consider `O=C(CC1C(=O)N(Cc2ccccc2)C(=S)N1CCN1CCOCC1)Nc1ccc(F)cc1` (stereo not drawn), for which the Potency was 5.31 µM (active).

For `O=C1NC(=NC2CCCC2)C2(CCN(Cc3ccc(F)cc3)C2)N1c1cc(F)cc(F)c1` (stereo not drawn), the Potency is 10.6 µM (active).

In the case of `CCn1cc(C(=O)N2CCN(c3cccc(C)c3)C(C)C2)c(=O)c2cc(S(=O)(=O)N3CCOCC3)ccc21` (stereo not drawn), the Potency entry was “inactive”.

For `CN(Cc1ccccc1F)C1CCc2ccccc21` (stereo not drawn), the Potency result was “inactive”.

As for `CCCOc1cccc(C(=O)Nc2ccc(-c3cc4ccccc4oc3=O)c(C)c2)c1`, the Potency result was “inactive”.

Turning to `ClC(Cl)(Cl)c1nc2ccccc2n2nncc12`, the Potency was 2.11 µM (active).

Take `CC1(CCCCN2CCOCC2)COc2ccc(C(=O)Nc3ccc4[nH]ccc4c3)cc2N1` (stereo not drawn): the Potency result is “inactive”.

Take `CCOC(=O)c1c[nH]c2cc(OCC(C)C)c(OCC(C)C)cc2c1=O`: the Potency was 0.944 µM (active).

With `CC(C)c1cc(C(=O)Nc2cc(Cl)ccc2O)no1`, the Potency was 6.68 µM (active).
